Experimental data as given in PubChem BioAssay (Tox21).
Inconclusive results are not listed. Activity calls are given as the source filed them. Unless noted, calls follow the shape of the dose curve; as a rule, active = well fitted curve in the direction sought with a large enough effect in the repeat runs; inconclusive = weak or mixed curves; inactive = no such curve, though single readings can be large; an effect the other way counts as inactive or inconclusive.

What was measured:
[1] = target: Thyrotropin receptor (Homo sapiens) (UniProt P16473); test: qHTS assay to identify small molecule agonists of the thyroid stimulating hormone receptor (TSHR) signaling pathway (AID 1224843; calls by dose curve; also: nearly all actives have a fitted effect of over 45% in size; also: potency is read from the fitted curve at half-maximal effect)
Chain of Thyrotropin receptor (Homo sapiens) (P16473 whole entry, looked up): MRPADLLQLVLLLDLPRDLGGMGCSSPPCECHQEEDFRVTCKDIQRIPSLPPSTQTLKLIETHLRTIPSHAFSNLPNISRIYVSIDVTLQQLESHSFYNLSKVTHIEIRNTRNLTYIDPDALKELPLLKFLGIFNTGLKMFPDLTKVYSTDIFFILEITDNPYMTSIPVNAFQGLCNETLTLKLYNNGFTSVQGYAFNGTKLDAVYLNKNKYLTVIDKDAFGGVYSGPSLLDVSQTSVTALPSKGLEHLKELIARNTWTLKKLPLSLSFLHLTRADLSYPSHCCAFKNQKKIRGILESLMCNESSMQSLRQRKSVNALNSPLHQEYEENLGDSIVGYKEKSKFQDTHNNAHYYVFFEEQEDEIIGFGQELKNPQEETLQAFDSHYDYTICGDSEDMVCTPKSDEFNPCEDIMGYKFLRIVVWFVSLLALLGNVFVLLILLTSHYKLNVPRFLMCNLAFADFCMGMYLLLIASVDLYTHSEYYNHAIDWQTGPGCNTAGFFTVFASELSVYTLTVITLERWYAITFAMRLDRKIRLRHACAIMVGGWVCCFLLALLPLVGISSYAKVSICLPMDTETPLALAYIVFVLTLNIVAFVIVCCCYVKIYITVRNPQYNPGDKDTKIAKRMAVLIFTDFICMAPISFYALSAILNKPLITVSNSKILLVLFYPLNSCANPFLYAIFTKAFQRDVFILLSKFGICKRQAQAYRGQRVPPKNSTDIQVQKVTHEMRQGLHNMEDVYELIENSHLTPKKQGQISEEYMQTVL
In short: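 HEK293/TSHR, 800 cells/well; cpd 30 min RT; add cAMP-d2 + anti-cAMP-cryptate, 1 h RT; fluorescence read on plate reader. 15-pt titration, n=3.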

[2] = qHTS assay to identify small molecule agonists of the hypoxia (HIF-1) signaling pathway - cell viability counter screen (AID 1224844; calls by dose curve; also: nearly all actives have a fitted effect of over 50% in size)
In short: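 HRE-bla ME-180; 0.5% dFBS; cpd 17 h, 37C, 5% CO2; CellTiter-Glo lum., 30 min RT, post-FRET read, same wells.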

[3] = qHTS assay to identify small molecule agonists of the hypoxia (HIF-1) signaling pathway (AID 1224846; active = well fitted activation curve with a large enough effect in the signal ratio in the repeat runs, not every such curve was filed as active; the % refers to the signal ratio)
In short: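 Reporter induction in HRE-bla ME-180 cells is taken as agonism: cells sit 5 hrs after plating, receive compounds or DMSO only, incubate 17 hrs at 37C under 5% CO2, and are loaded with CCF4-AM for beta-lactamase FRET measurement.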

[4] = qHTS assay to identify small molecule agonists of H2AX - cell viability counter screen (AID 1224847; calls by dose curve; also: top concentration of the series differs between compounds; nearly all actives have a fitted effect of over 30% in size)
In short: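 Viability of CHO-K1 (wild type) cells after 3 hr compound exposure was measured by CellTiter-Glo luminescence.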

[5] = qHTS RealTime-Glo MT Cell Viability Assay in HepG2 cells - 24 hour (AID 1224867); also: nearly all actives have a fitted effect of over 50% in size
In short: (§1)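 HepG2 cells (600/well) were dispensed with RealTime-Glo reagents, incubated 5 h at 37 °C, then treated with compounds in DMSO for up to 40 h. Nonlytic NanoLuc luminescence reflecting viable cells was read at each stated time point.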

[6] = qHTS RealTime-Glo MT Cell Viability Assay in HEK293 cells - 32 hour (AID 1224868); also: top concentration of the series differs between compounds; nearly all actives have a fitted effect of over 50% in size
In short: (§2)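 HEK293 cells seeded with NanoLuc/prosubstrate reagent, rested 5 h at 37 C, then dosed and kept at 37 C up to 40 h. Nonlytic real-time luminescence from viable cells read at 0, 8, 16, 24, 32 and 40 h.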

[7] = A CellTox Green Cytotoxicity Assay to monitor cytotoxicity in HEK293 cells - 0 hour (AID 1224869); also: nearly all actives have a fitted effect of over 50% in size
In short: (§3)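 Tox21 screen in HEK293: membrane-impermeant cyanine dye fluoresces on binding dead-cell DNA; compound pinned 5 h post-seeding, plates held at 37 C, signal read repeatedly through 40 h.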

[8] = qHTS RealTime-Glo MT Cell Viability Assay in HepG2 cells - 40 hour (AID 1224870); also: nearly all actives have a fitted effect of over 50% in size
In short: (§4)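 HepG2 cells (600/well) mixed with RealTime-Glo MT reagent, settled 5 h at 37 C/5% CO2 before compound addition. Nonlytic NanoLuc luminescence from viable-cell prosubstrate reduction read repeatedly during 40 h treatment at 37 C.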

[9] = A CellTox Green Cytotoxicity Assay to monitor cytotoxicity in HEK293 cells - 40 hour (AID 1224871); also: nearly all actives have a fitted effect of over 45% in size; also: potency is read from the fitted curve at half-maximal effect
In short: as §3

[10] = qHTS RealTime-Glo MT Cell Viability Assay in HEK293 cells - 16 hour (AID 1224872)
In short: as §2

[11] = qHTS RealTime-Glo MT Cell Viability Assay in HepG2 cells - 8 hour (AID 1224873); also: nearly all actives have a fitted effect of over 55% in size
In short: as §4

[12] = qHTS RealTime-Glo MT Cell Viability Assay in HEK293 cells - 40 hour (AID 1224874); conditions: RealTime-Glo luminescence; max response: stronger effect = lower value; also: nearly all actives have a fitted effect of over 50% in size
In short: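 HEK293 + NanoLuc + prosubstrate, 600 cells/well; 5 h, 37 C/5% CO2; compound 23 nL in DMSO by pintool; 37 C; luminescence read at 0, 8, 16, 24, 32 and 40 h time points.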

[13] = A CellTox Green Cytotoxicity Assay to monitor cytotoxicity in HEK293 cells - 24 hour (AID 1224875); also: nearly all actives have a fitted effect of over 45% in size; also: potency is read from the fitted curve at half-maximal effect
In short: as §3

[14] = A CellTox Green Cytotoxicity Assay to monitor cytotoxicity in HepG2 cells - 16 hour (AID 1224876); also: nearly all actives have a fitted effect of over 45% in size
In short: (§5)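 Measurements at 0, 8, 16, 24, 32 and 40 h of treatment captured CellTox Green fluorescence in HepG2 cells that had been co-plated with reagent and preincubated 5 h at 37 C/5% CO2.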

[15] = qHTS RealTime-Glo MT Cell Viability Assay in HepG2 cells - 32 hour (AID 1224877); also: nearly all actives have a fitted effect of over 55% in size
In short: as §1

[16] = A CellTox Green Cytotoxicity Assay to monitor cytotoxicity in HepG2 cells - 24 hour (AID 1224878); also: nearly all actives have a fitted effect of over 45% in size
In short: as §5

[17] = A CellTox Green Cytotoxicity Assay to monitor cytotoxicity in HepG2 cells - 40 hour (AID 1224879); also: nearly all actives have a fitted effect of over 40% in size
In short: as §5

[18] = qHTS assay to identify small molecule agonists of H2AX (AID 1224845; active = well fitted activation curve with a large enough effect in the signal ratio in the repeat runs, not every such curve was filed as active; the % refers to the signal ratio)
In short: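 Wild-type CHO-K1 cells, plated overnight, exposed 3hr at 37C to 15 concentrations (0.76% DMSO final). Lysed, then HTRF anti-pH2AX (S139) cryptate and anti-H2AX-d2 antibodies, 24 hr room temperature; 665/620 nm emission read.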

[19] = qHTS assay to identify small molecule antagonists of the estrogen related receptor (ERR) signaling pathway from Tox21 library (AID 1224848); also: nearly all actives have a fitted effect of over 50% in size; also: potency is read from the fitted curve at half-maximal effect
In short: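 Compounds dissolved in DMSO are pin-transferred onto ERR reporter cells (2,000 per well) that have settled for 6 h at 37 C. Plates then incubate 18 h at 37 C before ONE-Glo luciferase reagent and a luminescence read 30 min later.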

[20] = qHTS assay to identify small molecule agonists of the estrogen related receptor (ERR) signaling pathway from Tox21 library (AID 1224849; calls by dose curve; also: nearly all actives have a fitted effect of over 15% in size); conditions: ERR reporter cell line, ONE-Glo luciferase, 18 h; at 92.4 µM (top of the series) unless noted
In short: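 Tox21 compounds tested for ERR agonism in an NTP reporter cell line: 18 h treatment at 37 C, then ONE-Glo luminescence.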
% is scaled to controls: 0 for no effect and ±100 for the full control effect.

CCNCCO
inactive: Potency [1] | Potency [2] | outcome [3] | Potency [4] | Potency [5] | Potency [6] | Potency [7] | Potency [8] | Potency [9] | Potency [10] | outcome [11] | max response [12] 9.13% | Potency [13] | Potency [14] | Potency [15] | Potency [16] | Potency [17]

CC1=CC(=O)CC(C)(C)C1=O
inactive: Potency [1] | Potency [2] | Potency [18] | Potency [4] | Potency [5] | Potency [6] | Potency [7] | Potency [8] | Potency [10] | outcome [11] | max response [12] -4.9% | Potency [13] | Potency [14] | Potency [15] | Potency [16] | Potency [17]

CC(C)O
inactive: Potency [1] | Potency [4] | Potency [5] | Potency [6] | Potency [7] | Potency [8] | Potency [9] | Potency [10] | outcome [11] | max response [12] -1.12% | Potency [13] | Potency [14] | Potency [15] | Potency [16] | Potency [17]

CCCCCCCCc1ccc(S(=O)(=O)O)cc1
inactive: Potency [1] | Potency [4] | Potency [5] | Potency [6] | Potency [7] | Potency [8] | Potency [10] | outcome [11] | max response [12] -16.1% | Potency [15]
active: Potency [9] 54.5 µM | Potency [13] 48.6 µM

NS(=O)(=O)c1cc(-c2nn[nH]n2)c(NCc2cccs2)cc1Cl
inactive: Potency [1] | Potency [2] | Potency [4] | Potency [5] | Potency [6] | Potency [7] | Potency [8] | Potency [9] | Potency [10] | outcome [11] | max response [12] -3.29% | Potency [13] | Potency [14] | Potency [15] | Potency [16] | Potency [17]

Cc1onc(-c2ccccc2)c1C(=O)Cl
inactive: Potency [1] | Potency [2] | Potency [4] | Potency [5] | Potency [6] | Potency [7] | Potency [8] | Potency [9] | Potency [10] | outcome [11] | max response [12] 5.64% | Potency [13] | Potency [15]

CCCCNC(=S)NCCCC
active: Potency [19] 68.6 µM
inactive: Potency [1] | Potency [18] | outcome [3] | Potency [4] | activity change, positive = activation [20] -66.6% | Potency [5] | Potency [6] | Potency [7] | Potency [8] | Potency [10] | outcome [11] | max response [12] -21.7% | Potency [13] | Potency [14] | Potency [15] | Potency [16] | Potency [17]

O=C(CC(=O)C(F)(F)F)c1ccccc1
active: Potency [1] 17.5 µM
inactive: Potency [18] | Potency [4] | Potency [19] | activity change, positive = activation [20] -6.03% | Potency [5] | Potency [6] | Potency [7] | Potency [8] | Potency [9] | Potency [10] | outcome [11] | max response [12] -4.62% | Potency [13] | Potency [14] | Potency [15] | Potency [16] | Potency [17]

Cc1c[nH]c(=S)[nH]c1=O
inactive: Potency [2] | Potency [18] | outcome [3] | Potency [4] | Potency [5] | Potency [6] | Potency [7] | Potency [8] | Potency [9] | Potency [10] | outcome [11] | max response [12] 22.1% | Potency [13] | Potency [14] | Potency [15] | Potency [16] | Potency [17]

c1ccc(CN(CC2=NCCN2)c2ccccc2)cc1
inactive: Potency [1] | Potency [2] | Potency [4] | Potency [19] | activity change, positive = activation [20] -0.231% [at 42.5 µM] | Potency [5] | Potency [6] | Potency [8] | Potency [10] | outcome [11] | max response [12] -19.9% | Potency [13] | Potency [14] | Potency [15] | Potency [16] | Potency [17]

CN(C)CC[C@@H](c1ccc(Cl)cc1)c1ccccn1
inactive: Potency [1] | Potency [2] | Potency [4] | Potency [5] | Potency [6] | Potency [7] | Potency [8] | Potency [9] | Potency [10] | outcome [11] | max response [12] -0.584% | Potency [13] | Potency [14] | Potency [15] | Potency [16] | Potency [17]

CC1(C)O[C@@H]2C[C@H]3[C@@H]4CCC5=CC(=O)CC[C@]5(C)[C@@]4(F)[C@@H](O)C[C@]3(C)[C@]2(C(=O)CCl)O1
inactive: Potency [1] | Potency [18] | Potency [4] | Potency [5] | Potency [7] | Potency [8] | Potency [9] | Potency [10] | outcome [11] | Potency [13] | Potency [14] | Potency [15] | Potency [17]

O=C1CCCc2ccccc21
inactive: Potency [2] | Potency [18] | outcome [3] | Potency [4] | Potency [19] | activity change, positive = activation [20] 6.42% | Potency [5] | Potency [6] | Potency [7] | Potency [8] | Potency [9] | Potency [10] | outcome [11] | max response [12] 23.3% | Potency [13] | Potency [14] | Potency [15] | Potency [16] | Potency [17]

C=Cc1ccccc1
inactive: Potency [2] | Potency [18] | outcome [3] | Potency [4] | Potency [5] | Potency [6] | Potency [7] | Potency [8] | Potency [9] | Potency [10] | outcome [11] | max response [12] 10.3% | Potency [13] | Potency [14] | Potency [15] | Potency [16] | Potency [17]

CC(C)(CO)[C@@H](O)C(=O)NCCC(=O)O
inactive: Potency [1] | Potency [2] | Potency [4] | Potency [19] | activity change, positive = activation [20] 7.16% | Potency [5] | Potency [6] | Potency [7] | Potency [9] | Potency [10] | outcome [11] | max response [12] 4.63% | Potency [13] | Potency [14] | Potency [15] | Potency [16] | Potency [17]

CCCCCCCCOC(=O)CCCCCCCCC(=O)OCCCCCCCC
inactive: Potency [2] | Potency [18] | outcome [3] | Potency [4] | Potency [19] | activity change, positive = activation [20] 3.45% | Potency [5] | Potency [6] | Potency [7] | Potency [8] | Potency [9] | Potency [10] | outcome [11] | max response [12] 6.02% | Potency [13] | Potency [14] | Potency [15] | Potency [16] | Potency [17]
